Format in all cases: functional
For assay [1], the system named is Plasmodium falciparum. Description: GSK_TCMDC: Inhibition of Plasmodium falciparum 3D7 in whole red blood cells, using parasite LDH activity as an index of growth. Test compounds present at 2uM.
In assay [2] the test system is Plasmodium falciparum. Description: GSK_TCMDC: Inhibition of Plasmodium falciparum Dd2 in whole red blood cells, using parasite LDH activity as an index of growth. Test compounds present at 2uM.
The subject of another assay is HepG2. Description: GSK_TCMDC: Percent inhibition of human HepG2 cell line. Test compounds present at 10uM.

Each structure is given as a SMILES string.

The Inhibition is the share of the control response that was lost under treatment.

On to `COc1cc(NC(=O)c2c(-c3c(F)cccc3Cl)noc2C)c(OC)cc1Cl`, for which the values for the Inhibition in the assay on Plasmodium falciparum [1], in the assay on Plasmodium falciparum [2] and in the assay with HepG2 were 89%, 17% and 0%, respectively.
For the molecule `CCN1CCC(N(Cc2ccc(-c3ccc(C(F)(F)F)cc3)cc2)C(=O)CCCCn2c(CCc3cccc(F)c3F)nc(=O)c3ccccc32)CC1`, the values for the Inhibition with Plasmodium falciparum [1], with Plasmodium falciparum [2] and with HepG2 were 90%, 77% and 54%, respectively.
The corresponding values for `CCOc1ccc2nc(NC(=O)c3csnn3)sc2c1` are 100%, 98% and 6%.
For `COc1ccc(-c2nc3cccnc3n2CC(=O)Nc2c(C)cc(C)cc2C)c(OC)c1` the same measures were 91%, 21% and 77%.
On to `Cc1cc(N2CCN(C)CC2)nc2ccc(NC(=O)Cc3cccc(C(F)(F)F)c3)cc12`, for which the Inhibition in the assay on Plasmodium falciparum [1] was determined as 99%; in the assay with Plasmodium falciparum [2], 51%; in the assay on HepG2, 26%.
For `Cc1csc(-c2nc(NCc3cccnc3)ncc2-c2ccsc2)n1`, the values for the Inhibition in the assay on Plasmodium falciparum [1], with Plasmodium falciparum [2] and in the assay on HepG2 were 87%, 74% and 0%, respectively.
For `CCOC(=O)c1cn(CC)c2cc(N3CCCCC3)c(F)cc2c1=O` the same measures were 97%, 96% and 0%.
The corresponding values for `Cc1ccc(CN2CCCN(Cc3cccc(C(=O)Nc4ccc(C(C)(C)C)cc4)c3)CC2)s1.O=C(O)C(F)(F)F` are 85%, 4% and 31%.
Take `Cc1cc(N(C)C)nc(Nc2ccc(NS(=O)(=O)c3ccccc3)cc2)n1`: the Inhibition in the assay with Plasmodium falciparum [1] amounted to 92%; in the assay on Plasmodium falciparum [2] it was 11%; with HepG2, 0%.
For `Cc1[nH]cnc1CSCCNC(=N)NCCCCCCCCNC(=N)NCCSCc1nc[nH]c1C.Cl` the same measures were 96%, 95% and 24%.
Take `COc1ccc2nccc([C@@H](O)CN3CCC(NCc4cn5cc(F)ccc5n4)CC3)c2c1.O=C(O)C(=O)O`: the Inhibition worked out at 96% with Plasmodium falciparum [1], 5% with Plasmodium falciparum [2] and 19% in the assay with HepG2.
The corresponding values for `FC(F)(F)c1ccc2[nH]c(-c3ccc(-c4cccc(CNCC5CCCO5)c4)cc3)nc2c1.O=C(O)C(F)(F)F` (centres undefined) are 100%, 100% and 36%.
For `Cc1cc(-c2cccc(CNCCc3ccc(Cl)cc3)c2)cnc1N.Cl` the same measures were 90%, 3% and 19%.
The corresponding values for `Cc1c2ccncc2c(C)c2c1[nH]c1cc(Cc3ccccc3)c(O)cc12` are 100%, 99% and 99%.
For the molecule `CC(C)c1ccc(CN2CCCCC(NC(=O)c3cc(-c4cccc(F)c4)cs3)C2)cc1.O=C(O)C(F)(F)F` (centres undefined), the figures for the Inhibition with Plasmodium falciparum [1], in the assay with Plasmodium falciparum [2] and in the assay with HepG2 were 94%, 13% and 6%, respectively.
The corresponding values for `O=C(CCCCCNC(=O)c1ccc(O)c(-c2ccc(Cl)c(Cl)c2)c1)NCCc1ccc(Cl)c(Cl)c1` are 97%, 20% and 57%.
With `CC1CN(Cc2cccc(C#N)c2)CCN1c1ccc(NC(=O)c2cccs2)cc1.O=C(O)C(F)(F)F` (centres undefined), the Inhibition came to 94% in the assay with Plasmodium falciparum [1], 93% in the assay on Plasmodium falciparum [2] and 4% in the assay on HepG2.
For `COc1ccc(Cl)cc1C(=O)Nc1ccc(-c2nc3ccccc3[nH]2)cc1` the same measures were 92%, 39% and 42%.
The corresponding values for `COc1ccc(Nc2nc(N/N=C/c3ccc(O)cc3)nc(Nc3ccc([N+](=O)[O-])cc3)n2)cc1` are 93%, 16% and 0%.
The corresponding values for `CC(C)(c1ccccc1)c1ccc(O)c(CN2CCOCC2)c1` are 99%, 88% and 0%.
For `Oc1c(C=Nn2cnnc2)sc2ccccc12`, the Inhibition with Plasmodium falciparum [1] stood at 93%; with Plasmodium falciparum [2] it was 68%; in the assay on HepG2, 0%.
For `O=C(Nc1ccc(Cl)cc1)c1cccc(S(=O)(=O)NC2CCN(CC3CCCCC3)CC2)c1.O=C(O)C(F)(F)F` the same measures were 92%, 11% and 67%.
For `CCN(CC)CCNc1ccnc2c3ccccc3n(C)c12` the same measures were 100%, 99% and 14%.
In the case of `O=[N+]([O-])c1cc(C(c2ccc(O)c([N+](=O)[O-])c2)C(Cl)(Cl)Cl)ccc1O`, the Inhibition was 93% with Plasmodium falciparum [1], 98% in the assay on Plasmodium falciparum [2] and 2% in the assay on HepG2.
For the molecule `O=C(Nc1ccon1)c1cc(-c2cccnc2)nc2ccc(Cl)cc12`, the Inhibition with Plasmodium falciparum [1] amounted to 98%; with Plasmodium falciparum [2], 76%; with HepG2, 0%.
Take `CCCCc1ccc2[nH]c(NC(=O)OC)nc2c1` [PARBENDAZOLE]: the Inhibition in the assay on Plasmodium falciparum [1] was found to be 98%; in the assay with Plasmodium falciparum [2] it was 1%; with HepG2, 26%.
For `O=C(NC1CCN(Cc2cccc(C(F)(F)F)c2)CC1)c1ccc(-c2cccc(C(F)(F)F)c2)s1.O=C(O)C(F)(F)F` the same measures were 94%, 54% and 36%.
For `CCCN(CC)CCOC(=O)c1ccccc1` the same measures were 99%, 1% and 2%.
The corresponding values for `COc1ccc2nccc([C@@H](O)CN3CCC(NCCOc4cccc(C(F)(F)F)c4)CC3)c2c1.O=C(O)C(=O)O` are 100%, 74% and 16%.
For `COc1cccc(OC)c1CN1CCC(N(C)CCCCCCCCN2CCC(OC(=O)Nc3ccccc3-c3ccccc3)CC2)CC1`, the Inhibition was 99% with Plasmodium falciparum [1], 100% with Plasmodium falciparum [2] and 100% in the assay on HepG2.
On to `CCN(CC)CCn1c(=N)n(CC(O)c2ccc(Cl)c(Cl)c2)c2ccccc21.Cl` (centres undefined), for which the Inhibition in the assay on Plasmodium falciparum [1] stood at 99%; with Plasmodium falciparum [2], 88%; with HepG2, 35%.
Turning to `N#Cc1cccc(C(=O)Nc2ccc(-c3nc4ccccc4[nH]3)cc2)c1`, the results for the Inhibition in the assay with Plasmodium falciparum [1], in the assay with Plasmodium falciparum [2] and in the assay with HepG2 were 91%, 38% and 33%, respectively.
Take `N=c1cc(C=Cc2ccc(O)cc2)[nH]c2ccccc12`: the Inhibition amounted to 100% with Plasmodium falciparum [1], 14% with Plasmodium falciparum [2] and 15% with HepG2.
For `COc1ccc(NC(=O)CCNc2cc(C)nc(NCc3cccc(C)c3)n2)cc1.O=C(O)C(F)(F)F`, the Inhibition in the assay with Plasmodium falciparum [1] was 100%; in the assay on Plasmodium falciparum [2] it was 25%; in the assay with HepG2, 14%.
`NCC1CCCN1Cc1cccc(-c2ccc(-c3nc4cc(C(F)(F)F)ccc4[nH]3)cc2)c1.O=C(O)C(F)(F)F` (centres undefined): the Inhibition in the assay on Plasmodium falciparum [1] is given as 100%; in the assay on Plasmodium falciparum [2] it was 95%; in the assay with HepG2, 20%.
For `Cc1cc(N)nc2ccc(-c3ccc(CN)cc3)cc12` the same measures were 100%, 93% and 4%.
The corresponding values for `O=C(O)C(F)(F)F.O=S(=O)(NCCN1CCCC1)c1ccc(-c2cccc(CNCc3ccsc3)c2)s1` are 90%, 43% and 42%.
In the case of `Cc1ccc(C)c(C2CCN(CCCCNC(=O)c3ccc(NC(=O)c4ccc(Cl)cc4)cc3)CC2)c1`, the Inhibition with Plasmodium falciparum [1] is 94%; in the assay on Plasmodium falciparum [2] it was 13%; in the assay with HepG2, 15%.
For `CC1CCCC(Nc2noc(-c3sccc3Br)n2)C1` (centres undefined), the Inhibition worked out at 100% in the assay on Plasmodium falciparum [1], 99% in the assay on Plasmodium falciparum [2] and 7% in the assay on HepG2.
For `CNC(=N)c1ccc(NC(=O)c2ccc(C(=O)Nc3ccc(C(=N)NC)cc3)cc2)cc1.Cl` the same measures were 96%, 91% and 6%.
For `CC(C)(C)c1nn(-c2ccccc2)c2[nH]c(=O)c(CNCCc3ccccc3)cc12` the same measures were 94%, 90% and 0%.
The corresponding values for `Cc1nc2sccn2c1C(=O)NCCc1ccccc1Cl` are 96%, 1% and 6%.
On to `Cc1ccc2nc(C)n(C3CCN(C(=O)C4(c5ccccc5)CC4)CC3)c2c1`, for which the Inhibition in the assay on Plasmodium falciparum [1] amounted to 100%; with Plasmodium falciparum [2] it was 83%; in the assay on HepG2, 8%.
The corresponding values for `Cc1cc(N/N=C/c2cccc([N+](=O)[O-])c2)c2cc(F)ccc2n1` are 100%, 99% and 3%.
As to `C=CCn1c(SCc2c(C)noc2C)nc2scc(-c3cccs3)c2c1=O`, the Inhibition with Plasmodium falciparum [1] is listed as 88%; with Plasmodium falciparum [2] it was 34%; in the assay with HepG2, 13%.
The corresponding values for `CCN1CCC(N(Cc2ccc(-c3ccc(C(F)(F)F)cc3)cc2)C(=O)Cn2c(CCc3cccc(F)c3F)cc(=O)c3ccccc32)C1.O=C(O)C(O)C(O)C(=O)O` (centres undefined) are 93%, 84% and 43%.
For `OCCOCn1cnc2cnc(N[C@H]3OC[C@H](O)[C@@H](O)[C@@H]3O)nc21` the same measures were 82%, 0% and 42%.
The corresponding values for `CC(C)(C)C(Cn1ccnc1)NCc1c[nH]nc1-c1ccc(-c2ccccc2)cc1` (centres undefined) are 98%, 69% and 15%.
Regarding `Cc1cccc2nc(-c3ccc(-c4cccc(CNCCCN5CCCC5=O)c4)s3)[nH]c12.O=C(O)C(F)(F)F`, the Inhibition worked out at 100% in the assay on Plasmodium falciparum [1], 26% with Plasmodium falciparum [2] and 14% in the assay on HepG2.
With `COc1cccc(Nc2c(C(N)=O)cnc3ccc(-c4ccc([S+](C)[O-])cc4)cc23)c1.O=C(O)C(F)(F)F` (centres undefined), the Inhibition came to 96% in the assay on Plasmodium falciparum [1], 100% in the assay on Plasmodium falciparum [2] and 0% with HepG2.
On to `O=C(Nc1cccc(-c2nn3ccccc3c2-c2ccnc(Nc3ccc(Cc4ccncc4)cc3)n2)c1)c1c(F)cccc1F`, for which the Inhibition in the assay on Plasmodium falciparum [1] came to 97%; with Plasmodium falciparum [2], 97%; in the assay on HepG2 it was 43%.
Take `Cc1[nH]c(C)c(-c2ccc(Oc3ccc(O)cc3)cc2)c(=O)c1Cl`: the figures for the Inhibition in the assay with Plasmodium falciparum [1], in the assay with Plasmodium falciparum [2] and with HepG2 were 91%, 87% and 0%, respectively.
Consider `COc1ccc(Cl)cc1N1CCN(CCCNC(=O)c2ccc(-c3nc4cnccc4[nH]3)c(Br)c2)CC1`, for which the Inhibition in the assay with Plasmodium falciparum [1] was determined as 86%; in the assay on Plasmodium falciparum [2] it was 15%; in the assay on HepG2, 5%.
The corresponding values for `COc1ccc(NC(=O)/C=C/c2ccccc2Cl)cc1OCCN1CCC(NCc2ccccc2)CC1` are 100%, 100% and 28%.
As to `CCOc1cc2ncnc(Nc3ccc(OCc4c(F)cccc4F)c(OC)c3)c2cc1OCC.Cl`, the Inhibition in the assay with Plasmodium falciparum [1] came out at 96%; with Plasmodium falciparum [2], 60%; in the assay on HepG2, 7%.
For `O=C(Nc1cccc(Cl)c1)N[C@H]1CCN(Cc2ccc(OCCCN3CCCCC3)cc2)C1` the same measures were 99%, 0% and 15%.
For `Cc1cnc(-c2ccc(NC(=O)N3CCc4cc5nccc(N6CCN7CCC[C@H]7C6)c5cc43)c3ccccc23)o1.Cl` the same measures were 100%, 45% and 12%.
The corresponding values for `O=C(/C=C/c1ccccc1O)N1CCC(CCN2CCC(c3c[nH]c4ccccc34)CC2)CC1` are 100%, 15% and 46%.
For `COc1ccc2nc(-c3cc(-c4ccc(NC(C)=O)cc4)cnc3N)[nH]c2c1`, the values for the Inhibition in the assay on Plasmodium falciparum [1], in the assay on Plasmodium falciparum [2] and with HepG2 were 93%, 73% and 55%, respectively.
For `COCCNCC(O)Cn1c2ccc(Cl)cc2c2cc(Cl)ccc21` (centres undefined) the same measures were 95%, 74% and 15%.
The corresponding values for `COc1ccccc1-c1cccc(Nc2c(Nc3ccc(Cl)cc3)c(=O)c2=O)c1` are 81%, 47% and 20%.
The corresponding values for `Cc1cccc(C)c1N1CCN(C2CCC(NC(=O)/C=C/c3ccccc3)CC2)CC1` (centres undefined) are 83%, 34% and 38%.
Take `CCn1ncc2c(NC3CCOCC3)c(CNC(=O)c3ccnn3C)c(C)nc21`: the Inhibition in the assay with Plasmodium falciparum [1] turned out to be 98%; in the assay with Plasmodium falciparum [2] it was 98%; in the assay with HepG2, 0%.

The values above are taken from ChEMBL document CHEMBL1157539, “Thousands of chemical starting points for antimalarial lead identification” (Nature, 2010).
